Source: PubChem BioAssay (The Scripps Research Institute Molecular Screening Center)
PAFAH1B3 FP inh: inhibitors of human PAFAH1B3; Q15102; 340,000 compounds, 0.28% hits; recombinant PAFAH1B3, FP-rhodamine probe, fluorescence polarization; inhibition, % at 3.39 µM; AID 492972;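 active = inhibition above the screen-wide average of all tested compounds plus 3 SD, cut at about 25% in these data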;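 also: 0% = enzyme with DMSO only and 100% = wells lacking PAFAH1B3 protein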
Fam108B inh: blocks mouse Fam108B hydrolase in RBBP9 counter-screen; inhibition, % at 9.51 µM; recombinant Fam108B, FP-Rh probe fluorescence polarization; 300,000 compounds, 0.33% hits;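 active = inhibition above the screen mean inhibition plus 3 SD, computed separately per campaign, cut at about 18% in these data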;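 also: inhibitors lower polarization as less probe binds the enzyme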
PAFAH1B2 inh: inhibitors of human PAFAH1B2; recombinant PAFAH1B2, FP-rhodamine activity probe, fluorescence polarization; inhibition, % at 3.39 µM; 340,000 compounds, 1.2% hits; AID 492953;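 active = inhibition above the mean of all tested compounds plus 3 SD, cut at about 24% in these data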;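 also: 0% = enzyme with DMSO and 100% = wells lacking PAFAH1B2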
Target sequence (P68402 whole entry, looked up): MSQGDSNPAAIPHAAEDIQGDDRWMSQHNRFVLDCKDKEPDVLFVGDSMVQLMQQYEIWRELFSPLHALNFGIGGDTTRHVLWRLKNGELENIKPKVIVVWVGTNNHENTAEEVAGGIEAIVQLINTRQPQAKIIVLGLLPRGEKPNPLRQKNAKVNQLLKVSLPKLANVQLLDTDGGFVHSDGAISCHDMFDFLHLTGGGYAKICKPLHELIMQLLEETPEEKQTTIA
PAFAH2 FP inh: PAFAH2 (human) inhibition | 340,000 compounds, 0.99% hits | inhibition, % at 3.39 µM | recombinant PAFAH2, FP-rhodamine activity probe, fluorescence polarization | Q99487;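 active = inhibition above the mean over all tested compounds plus 3 SD, cut at about 30% in these data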;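 also: inhibitors block probe labeling of enzyme so polarization drops; 0% = enzyme with DMSO and 100% = wells lacking PAFAH2 protein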
pPAFAH FP inh: inhibitors of human plasma PAF acetylhydrolase (pPAFAH); recombinant pPAFAH, FP-rhodamine probe fluorescence polarization; inhibition, % at 3.39 µM; 330,000 compounds, 1.5% hits;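 active = inhibition above the mean inhibition across the screen plus 3 SD, cut at about 25% in these data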;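 also: inhibitors block binding of the rhodamine activity-based probe so polarization drops; 0% = enzyme with DMSO and 100% = wells lacking pPAFAH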
PME-1 inh: blocks human protein phosphatase methylesterase 1; 320,000 compounds, 0.53% hits; inhibition, % at 5.9 µM; Q9Y570; recombinant PME-1, FP-Rh probe fluorescence polarization;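 active = inhibition above the campaign mean of all compounds plus 3 SD, cut at about 26% in these data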;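 also: competitive labeling of PME-1 active site by serine hydrolase directed probe; 0% = PME-1 with DMSO and 100% = wells lacking PME-1 enzyme; inhibitors block probe labeling so polarization falls and inhibition rises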
The depositor's hits bear a star; nt = no result shown. An excerpt weighted towards active compounds, which were near 2.9% of everything screened.

SMILES	PAFAH1B3 FP inh	Fam108B inh	PAFAH1B2 inh	PAFAH2 FP inh	pPAFAH FP inh	PME-1 inh
CCCCCCSc1cc(-c2nc3cc(C)ccn3c2NCCCC)ccc1OC	7	6	2	1	18	9
CCc1cc2c(SCC(=O)N3CC(=O)Nc4ccccc43)ncnc2s1	-4	1	3	-5	0	3
CN(CCS(=O)(=O)c1ccc(Cl)cc1)Cc1cccnc1	2	0	7	7	-1	-3
Cc1nc(-c2cccc(S(=O)(=O)N3CCC(C)CC3)c2)cs1	1	3	30*	3	1	8
Cc1cccc(OCCNS(=O)(=O)c2ccc(Cl)cc2)c1	-3	nt	24*	3	6	-3
CCCc1cc(=O)[nH]c(SCC(=O)Nc2nonc2C)n1	6	-3	8	-1	3	-3
Cc1ccc(NC2=C(N3CCOCC3)C(=O)c3ccccc3C2=O)cc1	33*	11	8	33*	4	7
O=C(Nc1ccc(Cl)cc1)[C@@H]1[C@@H]2C(=O)N(c3ccc4ccccc4c3)C(=O)[C@@H]2[C@H]2C=CC=NN21	4	-6	4	33*	29*	-7
Cc1ccc(SCC(=O)N=C2NC(=O)CS2)cc1	-1	-1	26*	-1	6	1
COc1cc(C(C)=O)ccc1OCC(O)CN(CCO)Cc1ccccc1 (stereo not drawn)	-3	0	-3	7	32*	7
COCc1cc(C)nc(N2CCc3ccccc32)c1C#N	0	0	5	3	6	2
Cc1ccc(S(=O)(=O)N(C)C)cc1NC(=O)COC(=O)CCNS(=O)(=O)c1ccccc1	3	nt	11	5	nt	nt
Cc1ccc(C2C(C#N)=C(N)SC(N)=C2C#N)cc1	-30	nt	-15	-67	nt	nt
CN1CCN(S(=O)(=O)c2ccc(Sc3nnc(-c4cccs4)n3-c3ccccc3)nc2)CC1	0	0	33*	-1	4	8
Cc1oc(-c2cccs2)nc1CN1CCN(C(C)C)C(CCO)C1 (stereo not drawn)	10	-2	4	0	2	14
O=C1NC[C@@H](c2ccccc2)OC(=O)[C@@H](Cc2ccc(F)cc2)CC/C=C/C[C@H]1CC(=O)N(CCO)Cc1ccccc1	10	nt	66*	1	20	nt
Cc1ccc(C(=O)NCC2(c3ccccc3)CCCC2)cc1	5	1	92*	4	15	7
Oc1ccc(/C=N/N(c2ccccc2)c2ccccc2)c(O)c1O	-5	4	4	9	69*	2
N#CCCN(C(=O)COc1ccc(F)cc1Br)c1ccccc1F	2	-2	3	1	10	-3
Cc1ccnc(Sc2nc3c(c(=O)[nH]c(=O)n3C)n2CCCc2ccccc2)n1	14	-3	7	5	5	-7
O=C1CCCc2c1cc(-c1ccccc1)n2-c1ccccc1	10	5	25*	3	5	-2
Cc1ccc(-n2nc(C(=O)c3ccccc3)n3c(=O)c(Cc4ccccc4)nnc23)cc1	-2	-5	-1	5	21	0
CC(C(=O)NCCS(=O)(=O)c1ccc(Br)cc1)S(=O)(=O)c1ccc(Cl)cc1 (stereo not drawn)	4	-2	18	3	5	11
C=CCOc1c(/C=N\NC(N)=O)cccc1OC	10	-2	8	-1	2	1
O=C(CSc1nnc(CCc2ccccc2)n1-c1ccc(Cl)cc1)NCc1ccccc1	5	2	9	5	35*	11
CCCc1ccc2oc(C(=O)N3CCN(CC(=O)NC(C)C)CC3)c(C)c2c1	4	6	0	0	16	4
CCN(CC)c1cccc(OC2=NS(=O)(=O)c3ccccc32)c1	-3	6	-1	2	25*	11
Cc1ccc(N/N=C(/Sc2nnnn2-c2ccccc2)C(=O)c2ccccc2)cc1	-3	0	27*	0	2	-2
